Measured values taken from the supplement of paper PMC7156485.
Values joined by “and” are separate entries in the source; they are usually repeats but may differ in a detail not shown here. Equal entries are not always repeated. ± gives the standard deviation of the averaged measurements.

Tests used:
Settings in all cases: concentration: 10 µM; 24 h
HCC1569 [1] = assay: cell number relative to DMSO (% of DMSO); higher = more cells (less growth inhibition / toxicity)
Summary of the method: (§1)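 After 24 h at 37 °C with compounds at 10 µM, in triplicate, HCC1569 and TDF cells were fixed with 3.7% formaldehyde. Immunostaining used a rabbit anti-H1.0 antibody and an AlexaFluor 647 secondary, with DAPI, and six fields per well were imaged at ×10. H1.0 nuclear intensity or cell number is presented as percent of the plate control, from the median of replicates, with HCC1569 values smoothed for positional effects.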

TDF [2] = assay: as above
Summary of the method: as §1

TDF [3] = assay: H1.0 immunofluorescence intensity relative to DMSO (% of DMSO); higher = stronger H1.0 induction, active = 120 or more
Summary of the method: as §1

HCC1569 [4] = assay: H1.0 immunofluorescence intensity relative to DMSO (% of DMSO); higher = stronger H1.0 induction, active = 140 or more
Summary of the method: as §1
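For H1.0 immunofluorescence intensity relative to DMSO in this document: TDF is a line of transformed human dermal fibroblasts of mesenchymal origin.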
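For cell number relative to DMSO in this document: TDF denotes transformed human dermal fibroblasts of mesenchymal origin.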

SMILES: O=C(Nc1ccccc1)c1cc([N+](=O)[O-])ccc1Cl
- cell number (HCC1569 [1]): 98.3
- cell number (TDF [2]): 90.5
- H1.0 immunofluorescence intensity (TDF [3]): 100 (inactive)
- H1.0 immunofluorescence intensity (HCC1569 [4]): 97.9 (inactive)

SMILES: COc1cc(C(=O)OCCC[NH+]2CCC[NH+](CCCOC(=O)c3cc(OC)c(OC)c(OC)c3)CC2)cc(OC)c1OC.[Cl-].[Cl-] [Dilazep hydrochloride]
- cell number (HCC1569 [1]): 94.8
- cell number (TDF [2]): 90.1
- H1.0 immunofluorescence intensity (TDF [3]): 108 (inactive)
- H1.0 immunofluorescence intensity (HCC1569 [4]): 107 (inactive)

SMILES: O=c1cc(N2CCOCC2)oc2c1ccc1ccccc12 [DNA-PK Inhibitor II]
- cell number (HCC1569 [1]): 98.1
- cell number (TDF [2]): 97.4
- H1.0 immunofluorescence intensity (TDF [3]): 92.5 (inactive)
- H1.0 immunofluorescence intensity (HCC1569 [4]): 112 (inactive)

SMILES: COc1ccc2c(c1)c(CC(=O)O)c(C)n2C(=O)c1ccc(Cl)cc1 [Indomethacin]
- cell number (HCC1569 [1]): 101 ± 1.8
- cell number (TDF [2]): 106 ± 20
- H1.0 immunofluorescence intensity (TDF [3]): 91.3 (inactive)
- H1.0 immunofluorescence intensity (HCC1569 [4]): 102 (inactive)

SMILES: C[N+](C)(C)CCC(=O)c1cccc2ccccc12.[I-] [2-(alpha-Naphthoyl)ethyltrimethylammonium iodide]
- cell number (HCC1569 [1]): 92.7
- cell number (TDF [2]): 81.5
- H1.0 immunofluorescence intensity (TDF [3]): 101 (inactive)
- H1.0 immunofluorescence intensity (HCC1569 [4]): 91.6 (inactive)

SMILES: CCC(C)C1OC2(CCC1C)CC1CC(CC=C(C)C(OC3CC(OC)C(OC4CC(OC)C(O)C(C)O4)C(C)O3)C(C)C=CC=C3COC4C(O)C(C)=CC(C(=O)O1)C34O)O2 (centres undefined) [Ivermectin]
- cell number (HCC1569 [1]): 102 ± 2.5
- cell number (TDF [2]): 103 ± 8.2
- H1.0 immunofluorescence intensity (TDF [3]): 92.8 (inactive)
- H1.0 immunofluorescence intensity (HCC1569 [4]): 93.7 (inactive)

SMILES: CC[C@H](C)[C@H](N)C(=O)N1CCC[C@H]1C(=O)N[C@H](C(=O)O)[C@@H](C)CC
- cell number (HCC1569 [1]): 102
- cell number (TDF [2]): 85.3
- H1.0 immunofluorescence intensity (TDF [3]): 97.2 (inactive)
- H1.0 immunofluorescence intensity (HCC1569 [4]): 103 (inactive)

SMILES: CCCc1nc2c(C)cc(-c3nc4ccccc4n3C)cc2n1Cc1ccc(-c2ccccc2C(=O)O)cc1 [Telmisartan]
- cell number (HCC1569 [1]): 99.7
- cell number (TDF [2]): 97.5
- H1.0 immunofluorescence intensity (TDF [3]): 101 (inactive)
- H1.0 immunofluorescence intensity (HCC1569 [4]): 97.2 (inactive)

SMILES: NCCS(=O)O [Hypotaurine]
- cell number (HCC1569 [1]): 106
- cell number (TDF [2]): 106
- H1.0 immunofluorescence intensity (TDF [3]): 96.6 (inactive)
- H1.0 immunofluorescence intensity (HCC1569 [4]): 88.6 (inactive)

SMILES: O=C1CCc2ccc(OCCCCN3CCN(c4cccc(Cl)c4Cl)CC3)cc2N1 [Aripiprazole]
- cell number (HCC1569 [1]): 95.5
- cell number (TDF [2]): 97
- H1.0 immunofluorescence intensity (TDF [3]): 96.2 (inactive)
- H1.0 immunofluorescence intensity (HCC1569 [4]): 126 (inactive)

SMILES: COc1cc2c(CCNC(C)=O)c[nH]c2cc1Cl [6-Chloromelatonin]
- cell number (HCC1569 [1]): 101
- cell number (TDF [2]): 106
- H1.0 immunofluorescence intensity (TDF [3]): 94.8 (inactive)
- H1.0 immunofluorescence intensity (HCC1569 [4]): 90 (inactive)

SMILES: CCCCCCCC/C=C\CCCCCCC(O)C(=O)O (centres undefined) [(9Z)-2-hydroxy-9-octadecenoic acid]
- cell number (HCC1569 [1]): 100
- cell number (TDF [2]): 88.9
- H1.0 immunofluorescence intensity (TDF [3]): 102 (inactive)
- H1.0 immunofluorescence intensity (HCC1569 [4]): 91.2 (inactive)

SMILES: CC(C=CC1=C(C)CCCC1(C)C)=CC=CC(C)=CC(=O)Nc1ccc(O)cc1 [Retinoic acid p-hydroxyanilide]
- cell number (HCC1569 [1]): 42.9
- cell number (TDF [2]): 85.3
- H1.0 immunofluorescence intensity (TDF [3]): 100 (inactive)
- H1.0 immunofluorescence intensity (HCC1569 [4]): 185 (active)

SMILES: CCCCCC=CCC=CCC=CCC=CCCCC(=O)C(F)(F)F
- cell number (HCC1569 [1]): 104
- cell number (TDF [2]): 96.7
- H1.0 immunofluorescence intensity (TDF [3]): 95.3 (inactive)
- H1.0 immunofluorescence intensity (HCC1569 [4]): 95.1 (inactive)

SMILES: C[C@H]1CN(C[C@H](Cc2ccccc2)C(=O)NCC(=O)O)CC[C@@]1(C)c1cccc(O)c1
- cell number (HCC1569 [1]): 94.4
- cell number (TDF [2]): 102
- H1.0 immunofluorescence intensity (TDF [3]): 88.5 (inactive)
- H1.0 immunofluorescence intensity (HCC1569 [4]): 107 (inactive)

SMILES: Cc1ccc(NC(=O)c2cccc(N(C)C)c2)cc1NC(=O)c1ccc(O)cc1
- cell number (HCC1569 [1]): 92.1 and 95.3
- cell number (TDF [2]): 100 and 94.1
- H1.0 immunofluorescence intensity (TDF [3]): 96.7 (inactive) and 105 (inactive)
- H1.0 immunofluorescence intensity (HCC1569 [4]): 110 (inactive) and 119 (inactive)

SMILES: Cl.O=S(=O)(c1cccc2c(I)cccc12)N1CCCNCC1
- cell number (HCC1569 [1]): 105
- cell number (TDF [2]): 116
- H1.0 immunofluorescence intensity (TDF [3]): 99.4 (inactive)
- H1.0 immunofluorescence intensity (HCC1569 [4]): 89.8 (inactive)

SMILES: CNC1(C)C2CCC(C2)C1(C)C (centres undefined) [Mecamylamine]
- cell number (HCC1569 [1]): 101
- cell number (TDF [2]): 106
- H1.0 immunofluorescence intensity (TDF [3]): 83.3 (inactive)
- H1.0 immunofluorescence intensity (HCC1569 [4]): 107 (inactive)

SMILES: CC(=O)OC1(C(C)=O)CCC2C3C=C(Cl)C4=CC(=O)C5CC5C4(C)C3CCC21C (centres undefined) [Cyproterone acetate]
- cell number (HCC1569 [1]): 91.8
- cell number (TDF [2]): 99.8
- H1.0 immunofluorescence intensity (TDF [3]): 92.2 (inactive)
- H1.0 immunofluorescence intensity (HCC1569 [4]): 98.5 (inactive)

SMILES: COc1ccccc1OCC(O)CN1CCN(CC(=O)Nc2c(C)cccc2C)CC1.Cl.Cl (centres undefined) [Ranolazine.2HCl]
- cell number (HCC1569 [1]): 104
- cell number (TDF [2]): 93.2
- H1.0 immunofluorescence intensity (TDF [3]): 94.2 (inactive)
- H1.0 immunofluorescence intensity (HCC1569 [4]): 102 (inactive)

SMILES: COCCc1ccc(OCC(O)CNC(C)C)cc1 (centres undefined) [Metoprolol]
- cell number (HCC1569 [1]): 104
- cell number (TDF [2]): 99.5
- H1.0 immunofluorescence intensity (TDF [3]): 102 (inactive)
- H1.0 immunofluorescence intensity (HCC1569 [4]): 104 (inactive)
